The source of these data is ChEMBL document CHEMBL1157539, “Thousands of chemical starting points for antimalarial lead identification” (Nature, 2010).

SMILES strings stand for the structures.

Broadly, the Inhibition is the change of the read-out against control, counted positive when it falls.

Holding throughout (type): functional
The test system of experiment [1] is Plasmodium falciparum. Nature of the experiment: GSK_TCMDC: Inhibition of Plasmodium falciparum 3D7 in whole red blood cells, using parasite LDH activity as an index of growth. Test compounds present at 2uM.
Experiment [2] concerns Plasmodium falciparum. Nature of the experiment: GSK_TCMDC: Inhibition of Plasmodium falciparum Dd2 in whole red blood cells, using parasite LDH activity as an index of growth. Test compounds present at 2uM.
Another experiment relates to HepG2. Nature of the experiment: GSK_TCMDC: Percent inhibition of human HepG2 cell line. Test compounds present at 10uM.

For the molecule `CC(C)(C)C1=CC(=NNC(=O)c2ccncc2)C=C(C(C)(C)C)C1=O`, the Inhibition in the experiment with Plasmodium falciparum [1] is 99%; in the experiment with Plasmodium falciparum [2], 99%; in the experiment with HepG2, 47%.

Consider `O=S(=O)(Nc1cccc(CCN2CCCCC2CCN2CCCC2)c1)c1ccc(-c2ccccc2)cc1` (stereo not drawn), for which the Inhibition with Plasmodium falciparum [1] is on record as 99%; in the experiment with Plasmodium falciparum [2], 5%; in the experiment on HepG2, 31%.

With `CC(=O)Nc1cccc(CN(Cc2ccc(-c3ccc(CNCc4cccnc4)cn3)cc2)C(=O)Cc2cccnc2)c1.O=C(O)C(F)(F)F`, the Inhibition with Plasmodium falciparum [1] is on record as 97%; in the experiment with Plasmodium falciparum [2], 65%; in the experiment with HepG2, 0%.

As to `O=C(Nc1ccc(Cn2ncc(N3CCCNCC3)c(Cl)c2=O)cc1)Nc1cccc(Oc2ccccc2)c1.O=C(O)C(F)(F)F`, the Inhibition came out at 81% in the experiment with Plasmodium falciparum [1], 41% in the experiment with Plasmodium falciparum [2] and 8% in the experiment with HepG2.

Consider `O=C(/C=C/c1ccc(Cl)cc1)NCCCCCN1CCCC(C(=O)Nc2ccc(F)c(Cl)c2)C1` (stereo not drawn), for which the Inhibition was 94% in the experiment on Plasmodium falciparum [1], 6% with Plasmodium falciparum [2] and 27% with HepG2.

Regarding `Cc1cccc(CN2CCCN(Cc3ccc(C(=O)Nc4ccc(Cl)cc4)cc3)CC2)c1.O=C(O)C(F)(F)F`, the Inhibition with Plasmodium falciparum [1] was found to be 92%; with Plasmodium falciparum [2], 17%; in the experiment on HepG2, 54%.

For `N#Cc1ccc2[nH]cc(C(=O)CCCCCN(Cc3ccccc3)Cc3ccccc3)c2c1`, the Inhibition with Plasmodium falciparum [1] was found to be 93%; in the experiment on Plasmodium falciparum [2], 97%; in the experiment with HepG2, 10%.

With `CCCCCC(C)C(C)c1cc(O)c2c(c1)OC(C)(C)CC2=Cc1ccncc1` (stereo not drawn), the Inhibition was 100% in the experiment with Plasmodium falciparum [1], 78% in the experiment with Plasmodium falciparum [2] and 0% in the experiment on HepG2.

With `COc1ccc2nccc([C@@H](O)CN3CCC(NCCOc4ccc(F)cc4[N+](=O)[O-])CC3)c2c1.O=C(O)C(=O)O`, the Inhibition with Plasmodium falciparum [1] was determined as 99%; with Plasmodium falciparum [2], 92%; in the experiment with HepG2, 8%.

Regarding `Cl.O=S(=O)(c1ccc2ccccc2c1)N1CCCN(Cc2ccc(OCCCN3CCCCC3)cc2)CC1`, the Inhibition in the experiment with Plasmodium falciparum [1] was determined as 98%; in the experiment with Plasmodium falciparum [2] it was 11%; in the experiment with HepG2, 43%.

With `CCCCCCN1CCC(NCc2cccc([N+](=O)[O-])c2)CC1.O=C(O)C(F)(F)F`, the Inhibition in the experiment on Plasmodium falciparum [1] is on record as 100%; in the experiment with Plasmodium falciparum [2], 16%; in the experiment with HepG2 it was 0%.

`COc1cc(CS(C)(=O)=O)ccc1Nc1nccc(-c2c(-c3cccc(NC(=O)c4c(F)cccc4F)c3)nn3ccccc23)n1`: the Inhibition is given as 92% with Plasmodium falciparum [1], 71% with Plasmodium falciparum [2] and 46% in the experiment with HepG2.

As to `CCCCCC(C)C(C)c1cc(O)c2c(c1)OC(C)(C)C=C2c1cc[n+]([O-])cc1` (stereo not drawn), the results for the Inhibition with Plasmodium falciparum [1], in the experiment with Plasmodium falciparum [2] and in the experiment with HepG2 were 91%, 2% and 11%, respectively.

For `Cc1[nH]c(C)c(-c2ccc(-c3ccccc3F)nc2)c(=O)c1Br`, the figures for the Inhibition in the experiment with Plasmodium falciparum [1], in the experiment with Plasmodium falciparum [2] and in the experiment with HepG2 were 97%, 97% and 2%, respectively.

Take `O=C(Nc1ccccc1)c1ccc(-c2cc3ccncc3cc2OC2CCNCC2)s1`: the Inhibition with Plasmodium falciparum [1] is 100%; in the experiment on Plasmodium falciparum [2], 8%; in the experiment with HepG2, 0%.

Consider `CCCCCCCCCCS(=O)(=O)N[C@H](COCc1cccc(Oc2ccccc2)c1)COP(=O)([O-])OC.[Li+]`, for which the Inhibition in the experiment with Plasmodium falciparum [1] worked out at 87%; with Plasmodium falciparum [2], 0%; in the experiment with HepG2, 0%.

On to `CCNC(=O)c1ccc(-n2nc(C)cc2-c2ccccc2)cc1`, for which the results for the Inhibition with Plasmodium falciparum [1], with Plasmodium falciparum [2] and with HepG2 were 89%, 54% and 11%, respectively.

Consider `CN1CCN(Cc2cccc(-c3cc4nccc(Nc5ccc(Oc6ccccc6)cc5)c4cc3Cl)c2)CC1`, for which the Inhibition with Plasmodium falciparum [1] is given as 100%; in the experiment on Plasmodium falciparum [2] it was 96%; in the experiment with HepG2 it was 10%.

Consider `O=C(Nc1ccsc1)Nc1cccc(-c2cccc(-c3nc4cc(C(F)(F)F)ccc4[nH]3)c2)c1`, for which the Inhibition with Plasmodium falciparum [1] worked out at 100%; in the experiment on Plasmodium falciparum [2] it was 100%; with HepG2, 76%.

As to `COc1nc2c(CCN3CC[C@H](NCc4cc(C#N)c5c(c4)OCCO5)[C@H](O)C3)ccnc2cc1F`, the Inhibition in the experiment on Plasmodium falciparum [1] is 95%; in the experiment with Plasmodium falciparum [2] it was 41%; with HepG2, 18%.

As for `COc1cc(NC(=O)N2CCOC(CCN3CCC(c4ccccc4)CC3)(c3ccc(Cl)c(Cl)c3)C2)cc(OC)c1` (stereo not drawn), the Inhibition amounted to 93% in the experiment with Plasmodium falciparum [1], 73% in the experiment on Plasmodium falciparum [2] and 12% in the experiment with HepG2.

For `CCCC1CCNC(C(O)c2ccnc3ccc(OC)cc23)C1.Cl` (stereo not drawn), the Inhibition with Plasmodium falciparum [1] worked out at 98%; in the experiment on Plasmodium falciparum [2] it was 78%; in the experiment on HepG2, 0%.

Regarding `O=C(CCNc1ccnc(NCCc2ccc(F)cc2)n1)Nc1ccccc1.O=C(O)C(F)(F)F`, the Inhibition in the experiment with Plasmodium falciparum [1] is reported as 95%; in the experiment with Plasmodium falciparum [2] it was 10%; in the experiment with HepG2, 9%.

With `Nc1cc(-c2ccc(-c3cccs3)s2)nc2ccccc12`, the Inhibition with Plasmodium falciparum [1] worked out at 100%; in the experiment with Plasmodium falciparum [2], 50%; in the experiment with HepG2 it was 32%.

Turning to `CC(C)C[C@@H](/C=N/NC(N)=O)NC(=O)[C@H](CC(C)C)NC(=O)[C@H](CC(C)C)NC(=O)OCc1ccccc1`, the figures for the Inhibition with Plasmodium falciparum [1], with Plasmodium falciparum [2] and in the experiment with HepG2 were 100%, 99% and 41%, respectively.

On to `Cc1cccc2nc(-c3ccc(-c4ccc(CNCC5CCCO5)cc4)cc3)[nH]c12.O=C(O)C(F)(F)F` (stereo not drawn), for which the Inhibition is recorded as 100% in the experiment on Plasmodium falciparum [1], 81% in the experiment with Plasmodium falciparum [2] and 36% in the experiment on HepG2.
